Reference: the supplement of paper PMC11732987, “Enantioselective OTUD7B fragment discovery through chemoproteomics screening and high-throughput optimisation” (Communications Chemistry, 2025)

Tests used:
Experiment in all cases: log2 ratio of Biotin-Ahx-Ub-VS probe labelling (fragment/DMSO); higher = less target engagement (more negative = stronger competition), active = hit call of the paper (q ≤ 0.05, log2 ratio ≤ -1)
Details in all cases: compound concentration: 200 uM; treatment time: 3 h
USP19 = target: T1, USP19 (UniProt O94966)
T1 sequence (whole entry): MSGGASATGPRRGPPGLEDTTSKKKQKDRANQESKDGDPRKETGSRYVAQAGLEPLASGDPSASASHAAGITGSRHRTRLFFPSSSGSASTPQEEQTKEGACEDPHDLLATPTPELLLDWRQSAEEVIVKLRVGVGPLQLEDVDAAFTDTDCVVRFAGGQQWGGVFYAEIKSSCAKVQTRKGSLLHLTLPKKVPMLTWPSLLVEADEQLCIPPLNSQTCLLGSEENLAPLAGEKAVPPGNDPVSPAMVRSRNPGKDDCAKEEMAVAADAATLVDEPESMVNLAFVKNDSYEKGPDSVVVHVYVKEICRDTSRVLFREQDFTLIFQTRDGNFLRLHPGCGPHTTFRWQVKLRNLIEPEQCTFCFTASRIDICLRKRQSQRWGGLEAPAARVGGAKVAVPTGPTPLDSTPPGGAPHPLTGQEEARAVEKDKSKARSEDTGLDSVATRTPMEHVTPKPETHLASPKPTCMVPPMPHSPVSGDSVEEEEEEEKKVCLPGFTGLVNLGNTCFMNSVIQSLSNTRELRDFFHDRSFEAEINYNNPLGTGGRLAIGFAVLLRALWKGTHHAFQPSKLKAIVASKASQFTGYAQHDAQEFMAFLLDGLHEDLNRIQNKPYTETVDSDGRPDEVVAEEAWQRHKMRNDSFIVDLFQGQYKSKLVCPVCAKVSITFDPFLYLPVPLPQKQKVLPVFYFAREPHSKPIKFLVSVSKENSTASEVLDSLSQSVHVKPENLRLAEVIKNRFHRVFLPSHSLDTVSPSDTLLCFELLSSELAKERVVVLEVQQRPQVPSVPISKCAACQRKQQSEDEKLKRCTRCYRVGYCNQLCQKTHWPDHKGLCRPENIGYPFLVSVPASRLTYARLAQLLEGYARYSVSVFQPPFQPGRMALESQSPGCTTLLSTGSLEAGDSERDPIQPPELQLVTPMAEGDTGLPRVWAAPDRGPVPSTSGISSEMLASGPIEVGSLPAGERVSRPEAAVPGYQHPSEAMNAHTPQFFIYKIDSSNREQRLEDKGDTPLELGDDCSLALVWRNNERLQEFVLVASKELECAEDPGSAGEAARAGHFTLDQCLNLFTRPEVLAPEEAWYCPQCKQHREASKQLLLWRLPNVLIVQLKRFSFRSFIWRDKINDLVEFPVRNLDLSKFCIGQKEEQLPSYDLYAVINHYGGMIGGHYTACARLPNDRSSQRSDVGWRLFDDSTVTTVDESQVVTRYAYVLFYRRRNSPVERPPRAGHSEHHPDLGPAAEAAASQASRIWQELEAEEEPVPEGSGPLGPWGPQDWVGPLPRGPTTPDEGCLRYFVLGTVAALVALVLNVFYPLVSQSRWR
Outline: (§1)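 HEK293T lysate (495 µg per sample, in Tris/CHAPS/IGEPAL buffer with protease inhibitors) was treated in triplicate with fragment at 200 µM or with DMSO for 3 h. It was then treated with Biotin-Ahx-Ub-VS (0.5 µM final) for 1 h. Labelled DUBs were NeutrAvidin-enriched, digested with LysC and trypsin, and run by diaPASEF LC-MS/MS. Spectronaut label-free quantities were global-median-normalised. Values are average log2 ratios fragment/DMSO by unpaired t-test, using proteins with ≥2 unique peptides.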

USP22 = target: T2, USP22 (UniProt Q9UPT9)
T2 sequence (whole entry): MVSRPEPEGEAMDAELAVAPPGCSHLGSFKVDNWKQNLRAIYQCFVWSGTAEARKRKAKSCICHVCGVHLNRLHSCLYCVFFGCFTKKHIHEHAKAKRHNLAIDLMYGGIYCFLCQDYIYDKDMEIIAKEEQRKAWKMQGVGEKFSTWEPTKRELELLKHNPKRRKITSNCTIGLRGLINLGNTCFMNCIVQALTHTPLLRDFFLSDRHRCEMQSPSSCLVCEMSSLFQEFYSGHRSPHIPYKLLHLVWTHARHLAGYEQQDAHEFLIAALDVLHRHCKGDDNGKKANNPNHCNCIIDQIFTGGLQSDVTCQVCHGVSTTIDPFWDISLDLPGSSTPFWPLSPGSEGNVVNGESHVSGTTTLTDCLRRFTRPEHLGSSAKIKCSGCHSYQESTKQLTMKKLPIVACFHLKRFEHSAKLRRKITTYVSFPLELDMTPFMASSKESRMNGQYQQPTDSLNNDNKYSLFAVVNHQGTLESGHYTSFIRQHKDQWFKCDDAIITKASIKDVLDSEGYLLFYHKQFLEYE
Outline: as §1

USP24 = USP24 (UniProt Q9UPU5)
Chain of USP24 (Q9UPU5 whole entry): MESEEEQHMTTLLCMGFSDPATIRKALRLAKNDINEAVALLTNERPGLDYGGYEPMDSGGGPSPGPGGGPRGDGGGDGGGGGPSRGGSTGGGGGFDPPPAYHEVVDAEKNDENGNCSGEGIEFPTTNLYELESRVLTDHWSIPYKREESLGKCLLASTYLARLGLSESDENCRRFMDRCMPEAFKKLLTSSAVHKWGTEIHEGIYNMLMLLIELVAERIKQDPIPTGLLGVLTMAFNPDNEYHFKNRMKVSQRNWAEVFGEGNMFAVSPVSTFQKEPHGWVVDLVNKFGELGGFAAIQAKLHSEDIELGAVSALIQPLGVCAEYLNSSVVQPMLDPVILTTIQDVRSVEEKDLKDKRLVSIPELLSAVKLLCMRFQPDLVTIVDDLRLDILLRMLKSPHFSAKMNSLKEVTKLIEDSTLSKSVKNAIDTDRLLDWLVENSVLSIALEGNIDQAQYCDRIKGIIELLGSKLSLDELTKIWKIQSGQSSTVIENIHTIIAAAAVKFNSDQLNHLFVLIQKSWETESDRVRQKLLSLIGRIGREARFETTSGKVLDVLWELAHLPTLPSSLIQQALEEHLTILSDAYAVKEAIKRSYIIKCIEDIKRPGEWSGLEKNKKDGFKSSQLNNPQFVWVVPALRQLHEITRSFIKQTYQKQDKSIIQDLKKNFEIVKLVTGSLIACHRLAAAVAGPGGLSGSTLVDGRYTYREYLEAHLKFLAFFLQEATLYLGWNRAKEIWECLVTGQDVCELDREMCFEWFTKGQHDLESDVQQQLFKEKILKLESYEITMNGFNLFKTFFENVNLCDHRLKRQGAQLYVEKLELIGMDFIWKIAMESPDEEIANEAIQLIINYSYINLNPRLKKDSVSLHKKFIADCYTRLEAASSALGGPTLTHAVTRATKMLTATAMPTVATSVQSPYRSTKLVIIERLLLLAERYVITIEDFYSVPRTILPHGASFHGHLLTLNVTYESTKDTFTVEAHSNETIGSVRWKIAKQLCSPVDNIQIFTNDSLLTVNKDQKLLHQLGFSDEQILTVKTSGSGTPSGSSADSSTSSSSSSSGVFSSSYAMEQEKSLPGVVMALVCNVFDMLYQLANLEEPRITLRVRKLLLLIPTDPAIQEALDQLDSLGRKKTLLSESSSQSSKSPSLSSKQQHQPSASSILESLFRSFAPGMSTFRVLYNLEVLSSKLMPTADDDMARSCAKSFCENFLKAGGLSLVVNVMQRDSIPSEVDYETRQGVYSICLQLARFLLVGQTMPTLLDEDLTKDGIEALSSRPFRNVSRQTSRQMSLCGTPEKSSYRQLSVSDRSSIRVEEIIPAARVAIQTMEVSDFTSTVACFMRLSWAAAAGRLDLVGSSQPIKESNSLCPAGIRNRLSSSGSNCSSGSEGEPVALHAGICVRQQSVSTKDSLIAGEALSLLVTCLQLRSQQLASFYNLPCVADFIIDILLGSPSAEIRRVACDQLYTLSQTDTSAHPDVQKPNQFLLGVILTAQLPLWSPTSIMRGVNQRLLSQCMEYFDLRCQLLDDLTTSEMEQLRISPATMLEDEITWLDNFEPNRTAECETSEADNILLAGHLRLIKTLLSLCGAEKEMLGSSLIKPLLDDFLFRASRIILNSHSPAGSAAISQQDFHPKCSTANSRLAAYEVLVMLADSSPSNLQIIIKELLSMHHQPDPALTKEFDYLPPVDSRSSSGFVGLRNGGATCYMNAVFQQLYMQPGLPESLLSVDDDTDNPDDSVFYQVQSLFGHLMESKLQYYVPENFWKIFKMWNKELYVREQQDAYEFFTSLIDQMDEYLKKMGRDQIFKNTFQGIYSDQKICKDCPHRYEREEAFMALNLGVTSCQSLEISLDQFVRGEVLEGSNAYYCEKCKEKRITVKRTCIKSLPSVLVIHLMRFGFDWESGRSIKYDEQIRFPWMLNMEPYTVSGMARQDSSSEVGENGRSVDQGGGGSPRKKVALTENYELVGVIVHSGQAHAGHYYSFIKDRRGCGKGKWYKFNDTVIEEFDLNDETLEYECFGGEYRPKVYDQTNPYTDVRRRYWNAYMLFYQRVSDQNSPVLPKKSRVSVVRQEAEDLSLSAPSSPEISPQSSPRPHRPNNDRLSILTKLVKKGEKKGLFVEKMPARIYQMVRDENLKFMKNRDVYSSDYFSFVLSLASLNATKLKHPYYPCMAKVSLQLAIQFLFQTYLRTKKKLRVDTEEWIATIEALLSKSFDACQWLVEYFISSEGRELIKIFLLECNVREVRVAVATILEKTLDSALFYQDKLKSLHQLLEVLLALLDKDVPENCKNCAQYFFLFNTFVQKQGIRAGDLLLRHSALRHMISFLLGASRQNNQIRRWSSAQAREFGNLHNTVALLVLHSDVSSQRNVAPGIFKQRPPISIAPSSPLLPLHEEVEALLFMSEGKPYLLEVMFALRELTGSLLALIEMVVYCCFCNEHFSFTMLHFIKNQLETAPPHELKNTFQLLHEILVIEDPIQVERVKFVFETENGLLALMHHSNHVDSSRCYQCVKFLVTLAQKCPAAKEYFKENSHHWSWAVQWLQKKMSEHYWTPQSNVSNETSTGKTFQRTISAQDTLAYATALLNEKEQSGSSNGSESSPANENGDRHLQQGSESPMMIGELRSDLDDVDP
Outline: as §1

USP25 = target: T3, USP25 (UniProt Q9UHP3)
T3 sequence (whole entry): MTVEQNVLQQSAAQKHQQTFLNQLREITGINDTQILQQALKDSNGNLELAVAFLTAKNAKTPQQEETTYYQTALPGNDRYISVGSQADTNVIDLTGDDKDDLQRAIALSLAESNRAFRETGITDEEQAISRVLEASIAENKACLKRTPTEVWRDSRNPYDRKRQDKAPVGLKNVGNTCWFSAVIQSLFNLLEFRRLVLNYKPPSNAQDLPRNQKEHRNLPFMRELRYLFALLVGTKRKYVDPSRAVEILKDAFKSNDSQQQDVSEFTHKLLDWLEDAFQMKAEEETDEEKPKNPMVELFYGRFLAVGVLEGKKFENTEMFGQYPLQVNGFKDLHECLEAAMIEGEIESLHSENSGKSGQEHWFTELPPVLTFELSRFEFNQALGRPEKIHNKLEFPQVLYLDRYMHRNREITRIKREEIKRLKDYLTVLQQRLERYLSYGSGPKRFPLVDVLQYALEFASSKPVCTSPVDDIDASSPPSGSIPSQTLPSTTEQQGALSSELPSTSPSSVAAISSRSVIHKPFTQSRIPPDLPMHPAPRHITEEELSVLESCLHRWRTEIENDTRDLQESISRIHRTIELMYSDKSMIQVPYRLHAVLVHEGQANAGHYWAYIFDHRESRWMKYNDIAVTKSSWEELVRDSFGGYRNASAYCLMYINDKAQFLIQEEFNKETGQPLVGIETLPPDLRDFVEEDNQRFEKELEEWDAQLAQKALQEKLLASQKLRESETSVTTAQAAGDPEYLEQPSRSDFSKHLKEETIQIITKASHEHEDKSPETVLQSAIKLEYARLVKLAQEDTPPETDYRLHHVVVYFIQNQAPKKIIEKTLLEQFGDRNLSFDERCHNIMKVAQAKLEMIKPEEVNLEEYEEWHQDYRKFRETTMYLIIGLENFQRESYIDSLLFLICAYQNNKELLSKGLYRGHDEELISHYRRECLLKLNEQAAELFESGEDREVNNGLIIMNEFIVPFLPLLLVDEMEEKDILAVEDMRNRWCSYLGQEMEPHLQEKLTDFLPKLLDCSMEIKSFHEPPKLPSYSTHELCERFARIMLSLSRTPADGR
Outline: as §1

USP28 = target: T4, USP28 (UniProt Q96RU2)
T4 sequence (whole entry): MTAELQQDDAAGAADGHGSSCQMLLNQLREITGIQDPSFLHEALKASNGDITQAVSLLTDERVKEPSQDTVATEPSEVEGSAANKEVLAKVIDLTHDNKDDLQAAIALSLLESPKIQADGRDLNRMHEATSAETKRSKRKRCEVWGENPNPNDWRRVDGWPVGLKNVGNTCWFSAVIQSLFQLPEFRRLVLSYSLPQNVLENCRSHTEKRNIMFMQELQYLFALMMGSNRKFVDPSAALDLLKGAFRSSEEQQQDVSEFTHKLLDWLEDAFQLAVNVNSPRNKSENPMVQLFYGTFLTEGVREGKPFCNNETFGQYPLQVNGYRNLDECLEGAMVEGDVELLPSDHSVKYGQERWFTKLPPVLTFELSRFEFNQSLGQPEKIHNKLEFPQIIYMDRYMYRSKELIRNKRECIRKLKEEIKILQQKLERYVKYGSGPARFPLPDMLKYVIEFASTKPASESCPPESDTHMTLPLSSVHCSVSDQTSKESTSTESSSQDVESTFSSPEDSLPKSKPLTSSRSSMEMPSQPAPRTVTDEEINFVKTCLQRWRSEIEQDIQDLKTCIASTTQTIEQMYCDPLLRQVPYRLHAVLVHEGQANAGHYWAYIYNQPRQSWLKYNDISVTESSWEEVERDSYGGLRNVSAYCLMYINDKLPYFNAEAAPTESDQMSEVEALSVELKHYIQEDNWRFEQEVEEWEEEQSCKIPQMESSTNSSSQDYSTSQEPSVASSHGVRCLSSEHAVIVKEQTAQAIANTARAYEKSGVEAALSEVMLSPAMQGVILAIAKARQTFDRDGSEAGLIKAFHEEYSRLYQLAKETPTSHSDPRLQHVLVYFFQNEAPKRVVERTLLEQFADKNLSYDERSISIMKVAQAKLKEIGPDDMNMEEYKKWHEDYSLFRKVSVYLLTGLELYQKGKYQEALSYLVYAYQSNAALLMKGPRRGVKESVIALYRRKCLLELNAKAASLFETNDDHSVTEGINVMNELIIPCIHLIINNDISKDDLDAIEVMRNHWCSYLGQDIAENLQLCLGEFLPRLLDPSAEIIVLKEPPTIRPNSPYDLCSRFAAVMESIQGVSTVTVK
Outline: as §1

Measured: log2 ratio of Biotin-Ahx-Ub-VS probe labelling

O=C(CCl)N1CCC(C(=O)N2CCCC2)CC1
inactive: USP19 -0.228 | USP22 0.0347 | USP24 -0.075 | USP25 -0.128 | USP28 -0.299
